S1P3 antag: blocks the human S1P3 receptor; CHO S1P3 NFAT-BLA reporter, FRET fluorescence, antagonist mode; Q99500; AID 485; hit rate 0.27% among 170,000; inhibition, % at 4.98 µM;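 active = inhibition above the plate cutoff, the mean inhibition of test wells on that plate plus 3 SD, cut at about 28% in these data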;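 note: cells challenged with S1P at its EC80 of 0.8 µM; blue over green emission ratio from cleaved BLA substrate after 4 h stimulation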
KCC2 mod: modulates chloride dependent transport by human KCC2; KCC2 cells, thallium flux FluoZin-2 fluorescence; B-score of Tl+ flux slope (higher = more flux/activation; lower = inhibition) at 10 µM; hit rate 2.2% among 190,000; AID 1456;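 active = thallium flux slope and its plate-corrected score both differing from the plate sample mean at a set confidence after two filtering rounds, in either direction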;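 note: slope of fluorescence scaled to starting intensity during 10 to 20 s after thallium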
RAM inhibit: inhibitors of the yeast RAM network; S. cerevisiae dse1pr::URA3 reporter, 5-FOA growth OD615, 2 d; analog-sensitive cbk1-as2 kinase mutant strain; inhibition, % at 50 µM; hit rate 1.8% among 190,000; AID 868;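 active = inhibition above a set limit, 3 SD over mean compound inhibition, cut at about 8.4% in these data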;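 note: inhibition rescues growth on 5-FOA so higher OD means more RAM inhibition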
ROMK primary: modulators of human ROMK potassium channel. Tet-inducible ROMK, thallium flux fluorescence; actives lie on both sides. B-score at 10 µM. hit rate 2% among 130,000. AID 1918;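 active = signal ratio slope over the read window, or its plate-corrected B-score, at least 3 SD from the plate mean, either direction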;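 note: B-score of the F/F0 ratio slope over 7 to 12 s after thallium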
Target sequence (P48048 whole entry, looked up): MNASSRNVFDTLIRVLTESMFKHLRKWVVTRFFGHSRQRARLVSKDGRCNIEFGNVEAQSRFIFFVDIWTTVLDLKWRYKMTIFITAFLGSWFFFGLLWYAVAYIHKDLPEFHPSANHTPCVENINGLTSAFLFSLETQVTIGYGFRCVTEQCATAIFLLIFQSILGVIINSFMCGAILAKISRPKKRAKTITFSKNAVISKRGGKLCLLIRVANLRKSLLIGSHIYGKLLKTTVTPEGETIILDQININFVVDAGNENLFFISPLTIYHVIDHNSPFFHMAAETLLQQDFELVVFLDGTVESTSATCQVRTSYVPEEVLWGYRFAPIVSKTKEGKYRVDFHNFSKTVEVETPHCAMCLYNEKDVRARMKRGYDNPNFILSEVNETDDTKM
S1P4 agonist: agonists of human S1P4 receptor; O95977; S1P4-expressing cell line, agonist reporter assay; activation, % at 4.98 µM; hit rate 0.35% among 220,000; AID 1509; in the data active = activation above about 11%
S1P4 antagonist: blocks the human S1P4 receptor; O95977; S1P4-expressing cells, antagonist mode, reporter read-out; inhibition, % at 4.98 µM; hit rate 0.26% among 220,000; in the data active = inhibition above about 29%
RAM efflux-def: RAM network inhibitors in efflux-deficient yeast. S. cerevisiae efflux-deficient reporter strain, 5-FOA growth OD615, 2 days. max inhibition, %. shares compounds with RAM inhibit. 1,200 tested, under 10 active; call rule not given here
Numbers stand for hits; . = inactive; / = no result shown. Shown are actives, neighbours in structure and some others; about 5.1% of the full set was active somewhere.

SMILES	S1P3 antag	KCC2 mod	RAM inhibit	ROMK primary	S1P4 agonist	S1P4 antagonist	RAM efflux-def
COCCN1C(=O)/C(=C/c2ccc(N3CCCC3)cc2C)SC1=S	.	-5.4	16	/	.	.	.
Cc1noc(C)c1COc1cccc(C(=O)Nc2ccc(OCc3ccccc3)cc2)c1	/	.	11.9	/	.	.	.
C=CCOC(=O)C1=C(C)NC(C)=C(C(=O)OCC=C)C1/C=C/c1ccccc1	/	.	15	.	.	.	.
Cc1ccc(OCCn2c(=O)oc3ccc(C)cc32)cc1	.	.	.	.	.	.	/
Cc1cc(=O)[nH]c(-c2ccc(C(F)(F)F)cc2)n1	.	.	/	/	.	.	/
Cc1ccc(OCc2nnc(SCC(=O)Nc3ccc4c(c3)OCCO4)n2Cc2ccco2)cc1	.	.	12	/	.	.	.
Cc1ccc(SC(c2ccccc2)C(Cn2cncn2)C(=O)c2ccccc2)cc1 (centres undefined)	/	.	.	/	.	.	/
CN(C)CC(C)(C)CNS(=O)(=O)c1ccc(OC(F)(F)F)cc1	.	.	.	.	.	.	/
Cc1c(C#N)c(NC(=O)CCl)n(Cc2cccs2)c1C	.	.	.	.	.	.	/
[O-][N+]1=C(c2cccs2)CN(O)C1	.	.	.	/	.	.	/
COc1ccc2c(c1OC)C(=O)OC2Nc1nc(-c2cc3cc([N+](=O)[O-])ccc3oc2=O)cs1 (centres undefined)	.	.	.	/	.	.	/
O=C(COC(=O)c1ccccc1Cc1ccccc1)Nc1ccc(SC(F)F)cc1	.	.	14.3	.	.	.	.
CCOC(=O)CSc1nc2ccccc2c(=O)n1CC1CCCC1	/	.	17.6	.	.	.	.
COc1ncccc1-c1nnn(-c2ccc(C)cc2)n1	.	.	.	/	.	.	/
N#Cc1c(N)nc(SCc2ccccn2)c(C#N)c1-c1cccs1	/	.	12	.	.	.	.
Cc1c(C(=O)N2c3ccccc3Sc3ccccc32)cccc1[N+](=O)[O-]	.	.	.	/	.	.	/
COc1ccc(N2C(=O)CC(NNC(=O)c3cccnc3)C2=O)cc1 (centres undefined)	.	.	/	.	.	.	/
CCOc1cc(/C=N\Nc2nc(Nc3ccccc3)nc(N3CCOCC3)n2)ccc1OC(=O)c1ccco1	.	.	.	/	.	.	/
N#Cc1c(SCc2ccccc2)nc(N2CCOCC2)c2c1CCCC2	.	/	15.0	.	.	.	.
Cc1sc2nc(C3CC3)nc(SCC(=O)N3CCc4ccccc4C3)c2c1C	/	.	.	/	.	.	/
C=CCNC(=S)N/N=C/c1ccc(N(CC)Cc2ccccc2)cc1	.	.	15	.	.	.	.
O=C(c1c(F)c(F)c(F)c(F)c1F)N1CCN(c2cccc(C(F)(F)F)c2)CC1	.	.	.	/	.	.	/
O=C(NCCn1cc(SCc2ccccc2)c2ccccc21)c1ccccc1F	.	.	15	.	.	.	.
COc1ccc(CSCC(=O)Nc2ccc(S(=O)(=O)N3CCCCCC3)cc2)cc1	.	.	14	/	.	.	.
Cc1cc(C)c(S(=O)(=O)NCc2ccc3c(c2)cc(C)n3C)c(C)c1	/	.	14	/	.	.	.
SMILES	S1P3 antag	KCC2 mod	RAM inhibit	ROMK primary	S1P4 agonist	S1P4 antagonist	RAM efflux-def
COc1ccc(-c2nc(-c3ccc(O)cc3O)cs2)cc1OC	.	.	12	.	.	.	.
Cc1ccccc1Cn1c(=O)c2c(nc3n2CCN3Cc2ccco2)n(C)c1=O	.	/	/	/	/	/	/
C=CCn1c(SCC(=O)OCC)nc(C(F)(F)F)cc1=O	.	.	.	.	.	.	/
O=C(NC1CCc2ccccc21)c1cc(COc2ccc(F)cc2F)on1 (centres undefined)	.	/	.	.	.	.	/
COc1cc(/C=C/C(=O)c2ccc(C)cc2)ccc1OCC#N	.	.	13.3	.	.	.	.
O=C(O)CCCCn1c(SCc2ccccc2Cl)nc2ccsc2c1=O	.	.	16.9	.	.	.	.
CC(C)(C)n1nnnc1C(c1ccc(F)cc1)N(Cc1ccc(F)cc1)Cc1ccco1 (centres undefined)	/	.	.	/	.	.	/
CCCOC(=O)c1ccc(Oc2c(-c3ccc(OCC)cc3O)n[nH]c2C)cc1	.	/	15	.	.	.	.
Cc1sc2nc(SCc3ccccc3)n(Cc3ccco3)c(=O)c2c1C	/	.	13	/	.	.	.
CCN(CC)S(=O)(=O)c1cc(C(=O)OCC(=O)Nc2c(F)cccc2F)ccc1F	.	.	.	/	.	.	/
O=C(CN1CCCc2ccccc21)NCCc1ccc(F)cc1	.	.	.	.	.	.	/
COC(=O)C(Cc1ccc(OC(=O)c2ccccc2Cl)cc1)N1Cc2ccccc2C1=O (centres undefined)	/	.	.	/	.	.	/
O=C(CCC(=O)c1ccc(Oc2ccccc2)cc1)Nc1cccc(Cl)c1Cl	.	.	14	.	.	.	.
Cn1c(SCC(=O)NNC(=O)Nc2ccccc2)nnc1-c1ccccc1	.	.	/	.	.	.	/
CC(C)CC1=NN2C(=N)/C(=C\c3coc4ccccc4c3=O)C(=O)N=C2S1	.	.	13.8	/	.	.	.
CC(=O)Nc1ccc2c(c1)nc(CCN1CCC(C)CC1)n2C	/	/	.	.	.	.	/
Cc1ccc(S(=O)(=O)N2c3cc(C)ccc3OCC2C(C)(C)C)cc1 (centres undefined)	/	.	13	/	.	.	.
CCCOc1ccc(NC(=O)OC2CCN(C)CC2)cc1	.	.	.	.	.	.	/
Cc1ccc(S(=O)(=O)Cn2nnnc2C(C(C)C)N2CCSCC2)cc1 (centres undefined)	.	/	.	.	.	.	/
O=C(Nc1ccccc1)c1cccc(=O)o1	.	.	/	/	.	.	/
COC(=O)[C@H](Cc1ccccc1)NC(=O)[C@@]1(C)C[C@@H]1[C@@H](NC(=O)OCc1ccccc1)c1ccccc1	.	.	13	.	.	.	.
O=C(NCC1CCCO1)C1CC(=O)N(C2CCCC2)C1 (centres undefined)	/	.	.	.	.	.	/
O=C(COC(=O)c1ccccc1-c1nc2ccccc2s1)Nc1ccccc1C(F)(F)F	.	.	15	.	.	.	.
COc1ccc(-c2nc3ccccc3c(=O)n2CCOc2c(C)cccc2C)cc1	.	.	17	.	.	.	.
Cc1ccc(C(=O)c2ccccc2C(=O)OCC(=O)Nc2ccc(SC(F)F)cc2)cc1	.	.	13.2	.	.	.	.
O=C(O)COc1ccc(/C=N/n2c(COc3ccccc3)nc3ccccc3c2=O)cc1	.	.	12.6	/	.	.	.
Cc1ccccc1OCC(=O)OCC(=O)c1ccc(OC(=O)c2ccccc2)cc1	/	.	13.6	.	.	.	.
O=C(COc1ccccc1Cl)Nc1cc(Cl)ccc1Oc1ccccc1	/	.	14	/	.	.	.
COC(=O)Cc1ccc(N(Cc2ccccc2F)S(=O)(=O)c2ccc(Cl)cc2)cc1	.	.	15	.	.	.	.

Compound activity as filed in PubChem.
